Entries with a potency or affinity are not part of this list. The source made the active and inactive calls. The rule behind the calls is not given here.
Experiment: toxicity toward HepG2 liver cells – cell-based, plate reader, cherry-pick, antagonist series, cytotoxicity control, dose response (AID 743416)
Conditions: series mostly up to 26 µM
For O=C(c1cc(-c2ccc(Cl)cc2Cl)on1)N1CCOCC1, the outcome was “inactive”.
With Cc1ccccc1S(=O)(=O)N1[C@H](C#N)[C@H](c2ccc(C#CC3CCCCC3)cc2)[C@H]1CO the outcome was “inactive”.
For Cc1cc(C(=O)CSc2nnc(N)s2)c(C)n1Cc1cccs1, the outcome was “inactive”.
In the case of Cc1csc(NC(=O)c2ccc(OCC3CCCO3)cc2)n1 (stereo not drawn), the outcome is reported as “inactive”.
In the case of O=C(Nc1ccc(N2CCN(C(=O)c3ccc(Cl)cc3)CC2)cc1)c1cc2ccccc2o1, the outcome is reported as “inactive”.
In the case of Clc1ccc(OCc2nc(-c3ccccn3)no2)c(Br)c1, the outcome is reported as “inactive”.
In the case of CCS(=O)(=O)N1Cc2ccccc2CC1C(=O)Nc1nc2ccccc2s1 (stereo not drawn), the outcome is reported as “inactive”.
With O=C(Nc1nc2c(s1)CCCC2)C1COc2ccccc2O1 (stereo not drawn) the outcome was “inactive”.

From PubChem BioAssay
